Screening data (PubChem)
Nrf2 activator: activates Nrf2 signaling. AREc32 ARE-luciferase reporter (MCF7-derived line), luminescence, 24 h. Potency, µM (top dose mostly 46.1 µM), hits mostly activators. actives 0.31% (n = 410,000). AID 624171; note: nearly all actives have a fitted effect of over 65% in size
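Quantitative high-throughput format: AREc32 reporter cells, 1000 per well, received compound by pin transfer and were incubated 24 hr at 37 deg C, 5% CO2, before Steady-Glo luminescence detection.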
CCT chaperon mod: modulators of cytosolic chaperonin (CCT/TRiC) activity; actives 0.3% (n = 360,000); purified chaperonin ATPase assay, HTRF ADP detection, 30 min; AID 651819; activity change, % (test concentration not listed), hits read low; in the data active = activity change below about -30%
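TRiC at 40 or 20 nM final (batch-dependent) in 30 mM Tris pH 7.4, 100 mM KCl, 5 mM MgCl2, 1 mM DTT, with compound at single 76 uM and 10 uM ATP, 30 min at 37 deg C. ADP detected by HTRF Transcreener, 665/615 ratio.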
A549 viability: counter-screen for Nrf2 inhibitors: cytotoxicity in A549 cells | actives 0.16% (n = 390,000) | Potency, µM (series often up to 46 µM), most hits filed as inhibitors | A549 ARE-Fluc cells, CellTiter-Fluor viability, 18-24 h
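A549 ARE-Fluc cells in 5% FBS OPTI-MEM, 5000 cells/well, rested 2 h then exposed to compounds in concentration-response for 18-24 h at 37 °C. Viability by CellTiter-Fluor fluorescence (Ex 405/Em 525) after 30 min; luciferase luminescence (BugLite, 15 min, RT) read afterwards.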
TCR act: activators of T cell receptors; primary human leukocytes, anti-CD3, IL-2 HTRF, 48 h; 330,000 tested, under 10 active; AID 504894; Potency, µM (doses to about 9.22 µM), actives largely listed as activators
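1) Mix primary human leukocytes, a-CD3 beads and compound. 2) Incubate 48 hr. 3) Add HTRF IL-2 reagents (a-IL-2-K, a-IL-2-d2).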
Nrf2 inh: blocks Nrf2 signaling; A549 ARE-Fluc reporter, luciferase luminescence, 18-24 h; AID 504444; actives 2.1% (n = 360,000); Potency, µM (titrated, usually from 46 µM), hits mostly inhibitors; note: nearly all actives have a fitted effect of over 60% in size
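A549 ARE_Fluc cells, 5000/well, 5% FBS OPTI-MEM; compounds in dose-response, 18-24 h at 37 °C/5% CO2; CellTiter-Fluor viability read (Ex 405/Em 525), then BugLite luciferase luminescence = Nrf2 activity.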
A-T KAP1 phos: candidate therapy for ataxia-telangiectasia; actives 0.19% (n = 320,000); F2112 A-T fibroblasts, KAP-1 phosphorylation AlphaLISA; neocarzinostatin DNA damage 30 min before lysis; Potency, µM (top dose mostly 57.5 µM), hits mostly activators; note: nearly all actives have a fitted effect of over 45% in size
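ATM-like activity read as KAP-1 phosphorylation via AlphaLISA donor/acceptor antibody pairs after lysis and 6 hr at 25C. Cells were ATM-null patient fibroblasts (F2112, hTERT), dosed 60 min, then exposed to the DSB inducer NCS for 30 min.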
Numbers stand for hits; i = inactive; ? = inconclusive; nt = no result shown; ! = a repeat was not active; [ ] = dose if it differs, or a comment. This is a sample that favours compounds with a hit; in the whole collection about 2.6% have one here. Unless noted, calls come from the whole dose curve; as a rule, active = well fitted curve in the direction sought with a large enough effect; inconclusive = small, poorly fitted or top-dose-only effect, or another doubt; inactive = no such curve, though single readings can be large; an effect the other way counts as inactive or inconclusive.

SMILES | Nrf2 activator | CCT chaperon mod | A549 viability | TCR act | Nrf2 inh | A-T KAP1 phos
CC(=O)OCC1=C[C@@H]2OC(=O)C3=CO[C@@H](O[C@@H]4O[C@H](CO)[C@@H](O)[C@H](O)[C@H]4O)[C@H]1[C@@H]32 | i | i | i | i | i | i
O=C(c1ccc(S(=O)(=O)c2cccc(Cl)c2)c([N+](=O)[O-])c1)N1CCN(c2ccccn2)CC1 | i | i | ? | i | 16.4µM | i
Cc1ccc(C(CC(=O)NCc2ccco2)c2ccc(OC(C)C)cc2)cc1 (stereo not given) | i | i | ? | i | 7.3µM | nt
O=C1c2ccccc2-c2onc3c(N4CCN(CCO)CC4)cc(N4CCN(C(=O)c5ccco5)CC4)c1c23 | i | i | 20.6µM | i | ? | i
O=C(NCc1cccnc1)c1ccc(COc2ccc(Cl)cc2)cc1 | i | i | i | i | 23µM | i
Cc1ccc(C(C)C)c(OCC(=O)Nc2cccc(S(=O)(=O)NC3=NCCCCC3)c2)c1 | i | -35.5 | i | i | ? | ?
COc1ccc(-c2csc(NCc3ccco3)n2)cc1C | i | i | i | i | ? | i
COc1ccc(NS(=O)(=O)c2ccc(Oc3ncccn3)cc2)cc1 | i | i | i | i | 21µM | i
Cn1c(NC2=NC3(CCCC3)C3=C(CCCC3=O)N2)nc2ccccc21 | nt | nt | i | nt | i | nt
CC12CCC(/C(=N/O)C1=O)C2(C)C (stereo not given) | nt | nt | i | nt | i | nt
COC(=O)CSc1nc(N)c(C#N)c(-c2ccco2)c1C#N | 14µM | i | i | i | nt | i
Cc1ccc(NC(=O)c2nsc(Cl)c2Cl)cc1 | 5.62µM | i | i | i | ? | i
COc1ccccc1Nc1nc(NCCCN(C)C)nc(N)c1[N+](=O)[O-] | i | i | i | i | i | ?
N#Cc1cc(-c2ccccc2)nc(N2CCNCC2)n1 | i | i | i | i | i | 32µM
O=S(=O)(Nc1cccc2cccnc12)c1ccc2ccccc2c1 | nt | nt | i | nt | 5.2µM | nt
CCOC(=O)CCC(=O)Nc1ncnc2c1C(c1ccccc1)c1c(ccc3ccccc13)O2 (stereo not given) | i | nt | ? | i | 6.5µM! | i
Cc1cccc2nc(-c3ccccn3)c(Nc3ccc(F)cc3)n12 | i | nt | ? | nt | 16.4µM | nt
CC1CC(=O)c2c(cc3c(-c4c(O)cc(O)c5c(O)c6c(cc45)OC(C)CC6=O)c(O)cc(O)c3c2O)O1 (stereo not given) | i | i | ? | i | 11.6µM | i
CCOc1ccc(S(=O)(=O)N(CC(=O)NCCc2ccc(OC)cc2)c2ccccc2)cc1 | i | nt | i | nt | i | nt
CCOc1ccc(CNC(=O)c2cccc(NC(=O)N3CCSc4ncccc43)c2)cc1 | i | nt | i | nt | ? | nt
CC(C)N(Cc1ccccc1)C(=O)Cn1ncc2c([nH]c3ccccc32)c1=O | i | nt | i | nt | i | nt
Cc1nnc(SCC(=O)c2c(N)n(C3CC3)c(=O)[nH]c2=O)n1C | i | i | i | i | i | i
O=C(CN1CC(=O)Oc2ccccc21)OCC(=O)c1cccc(Br)c1 | 13µM | i | i | i | i | nt
O=[N+]([O-])c1ccc([S+](=O)([O-])N2CCN([S+](=O)([O-])c3ccc4c(c3)OCCO4)CC2)c([N+](=O)[O-])c1 | nt | nt | i | nt | i | nt
Cc1nc(-c2ccccc2)nc2n[nH]c(N)c12 | i | i | i | i | i | nt
SMILES | Nrf2 activator | CCT chaperon mod | A549 viability | TCR act | Nrf2 inh | A-T KAP1 phos
CC(C)Cn1c(C(C)C)nc([N+](=O)[O-])c1Sc1ccc(Cl)cn1 | ? | i | i | i | i | i
CC1(C)Cc2ccccc2/C(=C/C(=O)N2CCCCCC2)N1 | i | i | i | i | 25.9µM | i
Cc1sc(NC(=O)CSc2nnc(-c3ccc(F)cc3)o2)c(C#N)c1C | i | -50.1 | i | i | i | i
CN(CC(=O)Nc1ccccc1Cl)C(=O)c1cccc(S(=O)(=O)N2CCN(c3ccc(F)cc3)CC2)c1 | i | i | i | i | 5.17µM | i
COc1ccc(NS(=O)(=O)c2ccc(-c3coc(C)n3)cc2)cc1 | i | i | i | i | 16µM | i
CN(CC(=O)Nc1ccccc1Cl)C(=O)c1cccc(S(=O)(=O)N2CCN(Cc3ccccc3)CC2)c1 | i | i | i | i | 14.6µM | i
CCCCN(CC)C(=O)Cn1c(=O)n(-c2ccc(OCC)cc2)c(=O)c2c3c(sc21)CCC3 | i | nt | i | nt | i | nt
CCN(C(=O)CSc1nc2ccccc2nc1Cc1cccc(OC)c1)c1cccc(C)c1 | i | nt | i | nt | nt | nt
CN(C(=O)COc1ccccc1C(=O)NCCOc1ccccc1)c1ccccc1 | i | i | ? | i | 15µM | i
CCN1C(C(=O)c2ccccc2)=C(OC(=O)COc2ccccc2)c2ccccc2S1(=O)=O | i | nt | 15µM | nt | ? | nt
CCn1nc(C)c2c(-c3ccccc3)cc(=O)n(C(C)C(=O)NCCc3ccccc3)c21 (stereo not given) | i | nt | i | nt | 18µM | nt
O=C(NCc1ccc(Cl)cc1)c1cccnc1 | i | i | i | i | i | i
COc1cc2c(cc1NC(=O)C(C)OC(=O)c1ccc(S(=O)(=O)Nc3ccccc3Cl)cc1)oc1ccccc12 (stereo not given) | i | i | i | i | i | i
COCCNC(=O)c1cnn2c(C(F)F)cc(-c3ccc(C)cc3)nc12 | i | i | i | i | i | i
O=C(Nc1c(C(=O)N2CCN(c3ccccc3)CC2)oc2ccccc12)c1ccc(Br)o1 | i | nt | i | nt | ? | nt
Cc1ccc(NC(=O)NC(=O)N(C(C)C)S(C)(=O)=O)nc1 | i | i | i | i | i | 0.71µM
COc1ccc(Nc2cnn(-c3nc4ccccc4s3)c(=O)c2Cl)cc1 | 10µM | i | i | i | ? | i
CC(=O)c1ccccc1NC(=O)c1ccc(OCc2c(C)noc2C)cc1 | i | i | i | i | 13µM | i
CCOC(=O)c1ccc(N2C(=O)c3n[nH]c(-c4ccco4)c3C2c2ccccc2OC)cc1 (stereo not given) | i | nt | i | nt | 26µM | nt
CCCOc1ccc(C(=O)NNC(=S)NC(=O)c2ccccc2)cc1 | i | i | i | i | ? | i
CN(Cc1nc(-c2ccc(Cl)cc2)no1)S(=O)(=O)c1ccccc1 | i | nt | i | nt | i | nt
Cc1cc(OC(C)C(=O)Nc2cccnc2)ccc1Cl (stereo not given) | i | i | i | i | i | i
N/C(=N\OC(=O)c1ccco1)c1cccc([N+](=O)[O-])c1 | 14.1µM | i | i | i | ? | i[11.5 µM]
O=[N+]([O-])c1ccc(/C=N/Nc2nc(N3CCCC3)nc(N3CCCC3)n2)o1 | i | i | ? | i | 23µM | i
O=S(=O)(c1cccc(Br)c1)N1CCN(c2ccnc3cc(Cl)ccc23)CC1 | i | i | ? | i | ? | i
CN(C)c1ccc(-c2noc(C3CCN(S(=O)(=O)c4cccc(Cl)c4)CC3)n2)cc1 | i | i | i | i | nt | i
CC1=C(C(=O)NCc2ccc(Cl)cc2)C2(CCCCC2)OC1=O | i | nt | i | nt | nt | nt
CC(=O)N1CCN(c2ncnc3sc(-c4ccccc4)cc23)CC1 | i | i | i | i | ? | i
